Paper PMC10954555

How the values were obtained:
[1] = molecular target: Large ribosomal subunit protein eL6 (UniProt Q02878); test: other; cross-linking mass spectrometry; other
[2] = molecular target: Ubiquitin-ribosomal protein eS31 fusion protein (UniProt P62979); test: other; cross-linking mass spectrometry; other
[3] = molecular target: Large ribosomal subunit protein uL5 (UniProt P62913); test: cross-linking mass spectrometry; other
[4] = molecular target: Actin, alpha skeletal muscle (UniProt P68133); test: cross-link between two proteins; cross-linking mass spectrometry; other
[5] = molecular target: Bromodomain-containing protein 3 (UniProt Q15059); test: other; cross-linking mass spectrometry; other
Chain of Bromodomain-containing protein 3 (Q15059 whole entry): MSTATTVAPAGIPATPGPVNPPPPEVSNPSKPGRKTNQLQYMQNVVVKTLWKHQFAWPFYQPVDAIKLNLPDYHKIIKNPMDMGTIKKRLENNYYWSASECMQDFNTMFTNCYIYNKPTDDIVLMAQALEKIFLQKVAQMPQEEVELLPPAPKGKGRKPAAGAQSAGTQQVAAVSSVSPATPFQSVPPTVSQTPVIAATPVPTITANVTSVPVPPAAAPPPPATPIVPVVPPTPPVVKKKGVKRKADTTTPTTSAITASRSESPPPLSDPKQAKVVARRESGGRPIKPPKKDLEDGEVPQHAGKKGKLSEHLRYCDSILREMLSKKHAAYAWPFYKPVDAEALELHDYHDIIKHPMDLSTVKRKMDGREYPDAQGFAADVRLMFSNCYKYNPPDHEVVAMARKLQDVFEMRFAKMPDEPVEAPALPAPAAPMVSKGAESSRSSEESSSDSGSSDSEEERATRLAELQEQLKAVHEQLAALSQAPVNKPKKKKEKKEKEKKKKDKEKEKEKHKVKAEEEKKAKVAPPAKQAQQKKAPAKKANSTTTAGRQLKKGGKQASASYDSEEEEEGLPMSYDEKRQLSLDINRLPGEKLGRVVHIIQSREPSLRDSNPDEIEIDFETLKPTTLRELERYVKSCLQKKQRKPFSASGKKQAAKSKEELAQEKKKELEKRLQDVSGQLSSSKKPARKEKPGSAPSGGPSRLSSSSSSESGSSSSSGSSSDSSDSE

[6] = molecular target: Replication factor C subunit 5 (UniProt P40937); test: other; cross-linking mass spectrometry; other
Chain of Replication factor C subunit 5 (P40937 whole entry, the tested form may be a part): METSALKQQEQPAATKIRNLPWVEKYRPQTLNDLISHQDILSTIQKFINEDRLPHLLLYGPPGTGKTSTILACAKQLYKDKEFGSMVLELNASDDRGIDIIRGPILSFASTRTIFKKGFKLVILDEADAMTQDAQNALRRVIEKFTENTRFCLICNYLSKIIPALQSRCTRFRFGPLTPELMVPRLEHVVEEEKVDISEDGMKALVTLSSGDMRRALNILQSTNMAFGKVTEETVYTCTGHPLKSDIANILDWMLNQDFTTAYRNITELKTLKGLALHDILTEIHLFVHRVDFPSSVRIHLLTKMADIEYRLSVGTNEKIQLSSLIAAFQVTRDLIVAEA

[7] = molecular target: High mobility group nucleosome-binding domain-containing protein 3 (UniProt Q15651); test: other; cross-linking mass spectrometry; other
[8] = molecular target: Large ribosomal subunit protein eL34 (UniProt P49207); test: other; cross-linking mass spectrometry; other
[9] = molecular target: Large ribosomal subunit protein eL8 (UniProt P62424); test: other; cross-linking mass spectrometry; other
[10] = molecular target: Large ribosomal subunit protein uL2 (UniProt P62917); test: other; cross-linking mass spectrometry; other
[11] = molecular target: Small ribosomal subunit protein eS6 (UniProt P62753); test: other; cross-linking mass spectrometry; other
[12] = molecular target: DNA-directed RNA polymerase II subunit RPB3 (UniProt P19387); test: other; cross-linking mass spectrometry; other
[13] = molecular target: DNA-directed RNA polymerase II subunit RPB1 (UniProt P24928); test: other; affinity purification or IP with mass spectrometry; other
[14] = molecular target: DNA-directed RNA polymerase II subunit RPB9 (UniProt P36954); test: as above
[15] = molecular target: DNA-directed RNA polymerase II subunit RPB2 (UniProt P30876); test: other; affinity purification or IP with mass spectrometry; cross-linking mass spectrometry; other
[16] = molecular target: RNA polymerase-associated protein LEO1 (UniProt Q8WVC0); test: other; cross-linking mass spectrometry; other
[17] = molecular target: RNA polymerase II-associated factor 1 homolog (UniProt Q8N7H5); test: other; cross-linking mass spectrometry; other
[18] = molecular target: Small ribosomal subunit protein uS7 (UniProt P46782); test: other; cross-linking mass spectrometry; other
RNA-binding protein 8A = RNA-binding protein 8A (UniProt Q9Y5S9); test: other; cross-linking mass spectrometry; other
[19] = molecular target: Small ribosomal subunit protein uS14 (UniProt P62273); test: other; cross-linking mass spectrometry; other
[20] = molecular target: Retinoblastoma-binding protein 5 (UniProt Q15291); test: other; cross-linking mass spectrometry; other
Chain of Retinoblastoma-binding protein 5 (Q15291 whole entry): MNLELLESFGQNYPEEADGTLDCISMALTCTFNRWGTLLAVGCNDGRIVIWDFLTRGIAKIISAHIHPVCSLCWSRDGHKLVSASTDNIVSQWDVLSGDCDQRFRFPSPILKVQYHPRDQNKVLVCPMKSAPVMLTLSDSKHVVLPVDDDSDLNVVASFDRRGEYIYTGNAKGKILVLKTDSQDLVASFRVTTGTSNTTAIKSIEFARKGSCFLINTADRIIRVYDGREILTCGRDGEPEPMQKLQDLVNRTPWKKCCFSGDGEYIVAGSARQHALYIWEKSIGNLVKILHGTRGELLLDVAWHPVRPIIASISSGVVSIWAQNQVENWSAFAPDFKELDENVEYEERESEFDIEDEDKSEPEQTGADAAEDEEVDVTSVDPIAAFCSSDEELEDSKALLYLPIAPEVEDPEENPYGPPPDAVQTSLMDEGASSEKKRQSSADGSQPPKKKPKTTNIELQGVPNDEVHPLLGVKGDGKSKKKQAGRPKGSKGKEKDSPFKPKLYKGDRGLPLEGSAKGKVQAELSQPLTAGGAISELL

Actin, cytoplasmic 2 = Actin, cytoplasmic 2 (UniProt P63261); test: other; cross-linking mass spectrometry; other

Chain of Replication factor C subunit 4, P35249 (P35249 whole entry): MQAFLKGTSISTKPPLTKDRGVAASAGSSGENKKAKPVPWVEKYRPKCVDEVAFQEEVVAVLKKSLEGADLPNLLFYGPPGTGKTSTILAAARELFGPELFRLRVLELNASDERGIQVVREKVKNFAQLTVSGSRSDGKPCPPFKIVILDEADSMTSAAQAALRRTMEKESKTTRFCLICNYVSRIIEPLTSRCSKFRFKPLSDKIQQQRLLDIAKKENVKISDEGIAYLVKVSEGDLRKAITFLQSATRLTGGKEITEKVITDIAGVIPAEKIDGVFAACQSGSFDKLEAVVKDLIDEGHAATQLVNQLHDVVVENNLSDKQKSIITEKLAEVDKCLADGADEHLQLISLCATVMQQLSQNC

Q: Which “listed as a hit” value [1] does the source give for “Large ribosomal subunit protein eL32, P62910” here?
A: Its value is “yes”.

Q: “Small ribosomal subunit protein eS1, P61247” was tested. Which “listed as a hit” value [2] did it give?
A: The value was “yes”.

Q: For “Large ribosomal subunit protein uL1, P62906”, which “listed as a hit” value [3] is on record?
A: Its value is “yes”.

Q: With Actin, cytoplasmic 2, P63261 as the substance, how does the “listed as a hit” value [4] read?
A: The value was “yes”.

Q: “Bromodomain-containing protein 4, O60885” was tested. Which “listed as a hit” value [5] did it give?
A: The value was “yes”.

Q: With Replication factor C subunit 4, P35249 as the substance, how does the “listed as a hit” value [6] read?
A: The value was “yes”.

Q: “Non-histone chromosomal protein HMG-17, P05204” was tested. Which “listed as a hit” value [7] did it give?
A: The value was “yes”.

Q: Which “listed as a hit” value [8] does the source give for “Large ribosomal subunit protein uL4, P36578” here?
A: The value was “yes”.

Q: What about the “listed as a hit” value [9] of the same substance?
A: Its value is “yes”.

Q: And the “listed as a hit” value [10]?
A: Its value is “yes”.

Q: For “Small ribosomal subunit protein uS17, P62280”, which “listed as a hit” value [11] is on record?
A: The value was “yes”.

Q: With “Small ribosomal subunit protein uS7, P46782” as the substance, how does the “listed as a hit” value [2] read?
A: The value was “yes”.

Q: With “DNA-directed RNA polymerase II subunit RPB4, O15514” as the substance, how does the “listed as a hit” value [12] read?
A: Its value is “yes”.

Q: What about the “listed as a hit” value [13] of the same substance?
A: The value was “yes”.

Q: What does the source list for “DNA-directed RNA polymerase II subunit RPB1, P24928”?
A: listed as a hit [14]: yes; listed as a hit [15]: yes

Q: Which “listed as a hit” value [16] does the source give for “RNA polymerase II-associated factor 1 homolog, Q8N7H5” here?
A: Its value is “yes”.

Q: How did the “listed as a hit” value [17] turn out when Parafibromin, Q6P1J9 was run?
A: The value was “yes”.

Q: And the “listed as a hit” value [16]?
A: The value was “yes”.

Q: With “Small ribosomal subunit protein eS19, P39019” as the substance, how does the “listed as a hit” value [18] read?
A: Its value is “yes”.

Q: How did the “listed as a hit” value (RNA-binding protein 8A) turn out when “Eukaryotic initiation factor 4A-III, P38919” was run?
A: The value was “yes”.

Q: “Small ribosomal subunit protein uS10, P60866” was tested. Which “listed as a hit” value [19] did it give?
A: Its value is “yes”.

Q: With “Histone-lysine N-methyltransferase 2A, Q03164” as the substance, how does the “listed as a hit” value [20] read?
A: The value was “yes”.

Q: Which results are given for “RNA polymerase-associated protein CTR9 homolog, Q6PD62”?
A: listed as a hit [17]: yes; listed as a hit [16]: yes

Q: With Actin, cytoplasmic 1, P60709 as the substance, how does the “listed as a hit” value (Actin, cytoplasmic 2) read?
A: The value was “yes”.
